The results in this text go back to ChEMBL document CHEMBL4513216, “Probing the Open Global Health Chemical Diversity Library for Multistage-Active Starting Points for Next-Generation Antimalarials” (ACS Infect Dis, 2020).

Molecules are shown by their SMILES. Among all 69,000 compounds or so, about 8,600 (12%) showed an effect of 50% or more. The list comes from a sample in which strong results are over-represented; it also holds similar structures and randomly drawn compounds.

The subject of the assay is Plasmodium berghei. As to the kind of experiment: Screen against P. berghei liver stage (PbLuc), transformed with Luciferase, at 10uM. It is filed as functional, HepG2. As to conditions: tested at 10 uM.
Consider `O=C1OCC(CO)N1Cc1cccc(Cl)c1F` (configuration not stated), for which the INHIBITION was 28.7%.

In the case of `Cc1noc([C@H]2C[C@H]3CN(C(=O)Cc4ccsc4)CC[C@H]3O2)n1`, the INHIBITION worked out at -14.1%. In the case of `COc1cc(CNCC(C)O)cc(Cl)c1OCc1ccc(C)cc1` (configuration not stated), the INHIBITION came out at 52.2%.

As for `CCc1nnc(S(=O)(=O)Cc2cc(Cl)c3c(c2)OCO3)n1C`, the INHIBITION is reported as 24.8%. As for `CCOCC1CN(C(=O)c2ccco2)Cc2cnn(C)c21` (configuration not stated), the INHIBITION was 18.4%. Next, `Cc1nc(C)n(CC2CCCCN2CCOc2ccc(C#N)cc2)n1` (configuration not stated): 42%; `Cc1nc(CN(C)C2CCN(CCCOc3ccc(F)cc3)C2)no1` (configuration not stated): -0.219%; `CCC(C)NC(=O)c1nnn(-c2ccc(Br)cc2)n1` (configuration not stated): -10.6%. Next, `O=C(CCc1ccccc1)N1CCC(N2CCNC2=O)CC1`: 2.61%; `Cc1cccc(C(C)C)c1NC(=O)CN(C)C(C)c1nccs1` (configuration not stated): 73.6%.

Regarding `Cc1ccc(N2CCC(NC(C)c3cccs3)CC2)nc1` (configuration not stated), the INHIBITION is 22.9%. Take `O=C(Nc1cccnc1)[C@H]1CO[C@H]2CCN(c3ncc(F)cn3)C[C@H]2C1`: the INHIBITION turned out to be 25.4%. Next, `CC(C)(C)C(=O)N1CC[C@@H]2[C@H](CC1)N(S(C)(=O)=O)CCS2(=O)=O`: 37.1%. Consider `CN(CC(=O)N1CCCC1)C(=O)Cc1csc(-c2ncccn2)n1`, for which the INHIBITION was 30.057%.

Turning to `Cc1ccc(C2CSCCN2C(=O)NCc2cccnc2)cc1` (configuration not stated), the INHIBITION was 4.66%. With `CCNC(=O)CCN1CCCC1c1cccc2c1OCCO2` (configuration not stated), the INHIBITION is recorded as -2.23%. Next, `O=C(CCc1nccs1)N1CCCC(n2cccn2)C1` (configuration not stated): 38.5%. Take `NC(=O)c1ccc(OCCCN2CCC3(CC2)OCCCC3O)cc1` (configuration not stated): the INHIBITION is reported as 47.6%. As for `O=C(c1ccccn1)N1CCN(c2ccc(-n3cccc3)nn2)CC1`, the INHIBITION is 27.6%. Next, `CCc1nnc(N2C[C@@H](NC(C)=O)[C@H](c3ccc(C)o3)C2)s1`: 44.3%; `Cc1cc(C)nc(N2CCOC(C)(C(=O)N(C)C)C2)n1` (configuration not stated): -11.4%. Consider `CCN(C)S(=O)(=O)N1C[C@H]2CC[C@@H](C1)N(Cc1cscn1)C2=O`, for which the INHIBITION came out at -23.7%. The figure for `COCC1CC2(CCN(S(=O)(=O)C3CC3)CC2)CN1c1ncccn1` (configuration not stated) is 19.5%; for `CC(c1cccnc1)N(C)Cc1cc(O)c2cc(F)ccc2n1` (configuration not stated) it is 66.8%. As to `Cc1cccc(CO[C@@H]2CO[C@@]3(CCN(S(=O)(=O)N(C)C)C3)C2)n1`, the INHIBITION stood at 63.5%. Take `CN1CCN(CC(NCc2ccc(F)c(F)c2)c2ccccc2)CC1` (configuration not stated): the INHIBITION is given as 8.31%.

On to `COc1ccccc1C1CNC(=O)c2nc(-c3nccn3C)[nH]c2C1` (configuration not stated), for which the INHIBITION stood at 55.7%. Next, `O=C(C1CCC1)N1C[C@H]2CC[C@@H](C1)N(S(=O)(=O)c1cccnc1)C2`: -70.7%; `CC(C(=O)N1CCCN(Cc2ccc(C#N)cc2)CC1)n1cncn1` (configuration not stated): 27.65%; `CC1CN(Cc2ccc(-n3cccn3)cc2)CCO1` (configuration not stated): -15.5%. The figure for `CCc1nc(CCn2ccnc2-c2nccn2C)no1` is 65.6%; for `O=C(c1ccc2occc2c1)N1CCC(C(=O)O)(n2cccn2)CC1` it is 60%; for `CCC1=N[C@@]2(CC[C@@H]3CN(Cc4ccc(Cl)cc4)C[C@@H]32)C(=O)N1C` it is 50.6%. The figure for `Cc1cccc(-n2cnc(Cl)c2CO)c1` is 28%. As to `CO[C@H]1CCN(S(=O)(=O)N(C)C)[C@@H]2CN(Cc3cccnc3)C[C@H]12`, the INHIBITION was determined as -18.5%. The figure for `COc1ccc(CN2CC[C@H]3O[C@@H](C(=O)NCC4CC4)CC[C@H]32)cc1` is 53%; for `CN(Cc1nc(C2CC2)no1)C1CCCN(c2cccnn2)C1` (configuration not stated) it is 53.5%; for `Cc1cnn(CC2CCCN2Cc2nc3ccccc3c(=O)[nH]2)c1` (configuration not stated) it is 26.4%. `Fc1cccc(N2CCCC3(CN(Cc4ccccn4)CCO3)C2)c1` (configuration not stated): the INHIBITION is -9.42%.

With `O=c1c2ccccc2nc2n1C(CSc1cccc(C(F)(F)F)c1)CN2` (configuration not stated), the INHIBITION worked out at 37.8%. Next, `CS(=O)(=O)CC(=O)N1C[C@H]2CCC[C@@]2(COCc2ccncc2)C1`: 31.2%. Consider `CCNC(=O)NC(=O)CN1CCC(c2cccc(F)c2)C1` (configuration not stated), for which the INHIBITION is 15.8%. Take `CCCn1ccnc1-c1cccc(NC2CCOC2)c1` (configuration not stated): the INHIBITION was 33.4%. As for `O=C(NC1CC1)N1CCc2ccc(=O)n(CCN3CCCC3)c2CC1`, the INHIBITION came to 61.5%. For `CCO[C@H]1CO[C@@]2(CCCN(S(=O)(=O)c3ccccc3)C2)C1`, the INHIBITION was 23.9%.

`CC(C)N1CCC(CC(=O)NC(C(=O)O)c2cccc(F)c2)CC1` (configuration not stated): the INHIBITION was 36.7%. Next, `CC1CCC(O)(CSc2nnnn2C)CC1` (configuration not stated): 4.52%; `COCCc1noc(CN2CCOC(Cn3nc(C)cc3C)C2)n1` (configuration not stated): 14.4%; `Cc1ncc2c(c1CNC(=O)C1(c3ccc(F)cc3)CC1)CCNC2`: 61.9%.

Turning to `Cn1cc(CN2C[C@H](N3CCOCC3)[C@@H]3OCCC[C@@H]32)cn1`, the INHIBITION came to 54.1%.

Consider `CC(=O)c1ccc(-n2c(C)cn(CCC(=O)NC(N)=O)c2=O)cc1`, for which the INHIBITION was 12.7%. For `CCc1ccc(CN2CCC3(CC2)CNC(=O)CO3)o1`, the INHIBITION came out at 33.7%. The figure for `Cn1cncc1CN1CCCC1c1cncc(Oc2ccc(F)cc2)n1` (configuration not stated) is 67.7%; for `CNC(=O)CNC(=O)c1ccc(-c2scnc2C)nc1` it is -89.4%; for `CC1(C)O[C@@](C)([C@H]2CC3(CCN(c4ncccn4)CC3)CO2)CC[C@@H]1O` it is 32.7%. With `COc1cccc(C(=O)N2CCOC3(CCCN(C(C)=O)C3)C2)c1` (configuration not stated), the INHIBITION is 33.4%.

For `Cc1cc(C2CCC2)nc(N2CCN(Cc3nccn3C)CC2)n1`, the INHIBITION turned out to be 84.1%. For the molecule `COCCN(C)C[C@@H]1CN(C(=O)c2ccc(=O)n(C)c2)C[C@@H]1CO`, the INHIBITION is reported as 57.2%. Next, `Cc1cc(=O)n2c3c(cc(S(=O)(=O)NC4CC4)cc13)CCC2`: 49.45%; `CC(C)c1noc(CCC(=O)NC(C)c2ccccn2)n1` (configuration not stated): -40.96%. The figure for `O=C(CCNc1ncccn1)N1CCN(c2nccs2)CC1` is 45.7%; for `Cc1ccc(-c2nc(CN(Cc3ccco3)C3CCS(=O)(=O)C3)cs2)o1` (configuration not stated) it is 62.8%; for `Cn1c(CCCNC(=O)Nc2cn[nH]c2)nc2ccccc21` it is -7.66%.

For `COc1cccc2c1OCC(C(=O)N1Cc3ccccc3C1)C2` (configuration not stated), the INHIBITION is recorded as 44.8%. For `Cc1ccc(-c2cc(C(=O)NCCC3=CCCCC3)[nH]n2)o1`, the INHIBITION is on record as 49.9%. With `COc1ccc(CC2(CO)CCN(c3cc(C#N)ccn3)CC2)cc1`, the INHIBITION is listed as 1.74%.

Regarding `CN(Cc1ccc(N(C)C)cc1)C(=O)CS(=O)(=O)c1ccc(Cl)cc1`, the INHIBITION is on record as 64.3%. In the case of `Cn1cc(N2CC3(COCCN(Cc4ccsc4)C3)OCC2=O)cn1` (configuration not stated), the INHIBITION turned out to be 18.2%. The figure for `O=C(c1ccc2sccc2c1)N1CCC(C(=O)O)(n2cccn2)CC1` is -16.6%; for `CCN(C(=O)COC)C(c1cccnc1)c1ccc2c(c1)CCO2` (configuration not stated) it is 51.8%. The figure for `CC(C)N(C)CC(=O)N(C)Cc1nc(C(F)(F)F)cs1` is 22.7%; for `CCc1nnc(CN(C)Cc2cccc(C(=O)Nc3ccnn3C)c2)o1` it is 35%; for `CC1=Nc2c(c(=O)[nH]n2C(C)C)C(c2ccccc2)S1` (configuration not stated) it is 7.11%. The figure for `CCCS(=O)(=O)N1CCC2(CN(c3ccsc3)C(=O)CN2C)C1` (configuration not stated) is -24.2%; for `CC(C)(C)NC(=O)C1(Cc2ccccc2-c2ccncc2)CCOCC1` it is 17.1%; for `CC(C)(C)n1ncc2c1NC(=O)CC2c1cccc(F)c1` (configuration not stated) it is 89.4%.

Consider `O=c1[nH]cnc2c1CCN(S(=O)(=O)c1ccc(Cl)cc1)C2`, for which the INHIBITION was 36.2%.

On to `Cc1ccc(CN(C)C(=O)CN2CCOC(Cn3cccn3)C2)o1` (configuration not stated), for which the INHIBITION was determined as 11.6%. Next, `COCC1CN(Cc2ccc(OC)cc2)S(=O)(=O)c2cnccc2O1` (configuration not stated): 13.9%. The figure for `CCc1ccc(CN2CCNC(C(=O)N3CCN(C)CC3)C2)nc1` (configuration not stated) is -14.1%; for `Cc1ccc(C2CSCCN2CC(=O)N2CCOCC2)cc1` (configuration not stated) it is 15.3%; for `CC(C)N1CCC(Nc2ccn(CCC#N)n2)C1=O` (configuration not stated) it is 63.3%. For the molecule `Cn1c(N)c2c(=O)n(C)c(-c3ccccc3)cc2c(C#N)c1=O`, the INHIBITION worked out at 0.868%.

Consider `O=C1N(Cc2ccc(F)c(F)c2)CCCC12CCN(C1CCSCC1)C2` (configuration not stated), for which the INHIBITION was 80.8%.

Take `Cn1cc(CN2CCC(CCC(=O)Nc3ccccc3Cl)CC2)cn1`: the INHIBITION is 34%. For the molecule `c1cncc(-c2noc(C3CN(Cc4cccs4)C3)n2)c1`, the INHIBITION is reported as 22.2%.

As to `O=C(C1=CCCCC1)N1CCO[C@H]2[C@H](Oc3ccccn3)CC[C@@H]21`, the INHIBITION is listed as 27.6%. The figure for `CN(CC1CCCCO1)c1ncnc2cc(F)ccc12` (configuration not stated) is 4.68%; for `CNC(=O)[C@H]1C[C@H]2CN(C(=O)NCCc3ccccc3)C[C@@H]1O2` it is 19.5%; for `CC(=O)N1CCCN(CCCSCc2ccccc2)CC1` it is 15.7%.

Consider `c1cc(CNCc2ccnc(N3CCOCC3)c2)c2c(c1)OCO2`, for which the INHIBITION is on record as -35.2%.

Regarding `CN1CC(C(=O)NC2(c3cccc(F)c3)CCOCC2)CC1=O` (configuration not stated), the INHIBITION is -36%. On to `CSCCc1n[nH]c2c1CN(S(=O)(=O)c1cn(C)c(C)n1)CC2`, for which the INHIBITION was -10.8%. In the case of `COc1ccc(Br)cc1CN(C)C(C)c1nc(C(C)C)no1` (configuration not stated), the INHIBITION came to 3.73%. The figure for `O=C(c1ccccc1O)N1CCN(C(=O)C2CCC2)CC1` is -14.3%; for `Cc1cc(C(F)F)nn1C(C)C(=O)NCc1ncc[nH]1` (configuration not stated) it is -1.21%. The figure for `COc1ccc(CN2CCN(c3ncc(Cl)cn3)CC2)cc1` is 11.8%. Next, `COc1cc(N2C[C@@H]3COC[C@]3(COc3cccnc3)C2)ncn1`: 42.1%; `NCc1ccc(Oc2cccc(Cl)c2Cl)cc1`: 13.2%. As to `O=C1CCCN1c1cccc(N2CCC(NCCc3cscn3)CC2)c1`, the INHIBITION amounted to 14.3%. Next, `O=c1cc(N2CCCC2)cnn1Cc1noc(C2CCCO2)n1` (configuration not stated): 47.1%. The figure for `Cc1ccc(-c2nc(CN3C[C@@H](C)NC[C@@H]3C)c(C)o2)s1` is 50.4%.
